Source: PubChem BioAssay AID1159580 (chemical genetic matrix, 2015)
Values joined by “and” are separate entries in the source; they are usually repeats but may differ in a detail not shown here. Equal values may be shown once. Out of some 5,500 compounds screened, about 2,000 (36%) were called active. Another 18% or so got no clear call; they are omitted. No stated cut-off is given here; in the data, active means normalized growth mostly below about 0.91 (no sharp cut-off); inconclusive means no clear call, values can overlap the other calls; inactive means mostly above about 0.92. The list shows a part of the results.

Assay: chemical genetic growth profiling, strain panel (AID 1159580);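 further: tested at 20 µM; growth read once vehicle control cultures reached saturation at 30 °C; 1 = growth at the plate median or of vehicle wells; lower values mean less growth of the strain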
Details: S. cerevisiae deletion strains, growth OD

Measured: normalized growth

CC(=O)O[C@H]1C[C@@H](O)C(C)(C)C2C[C@@H](OC(C)=O)[C@]3(C)C(CC[C@@]4(C)[C@H](c5ccoc5)OC(=O)C5OC543)[C@]21C (stereo partly specified)
inactive: locus YAL013W, strain DEP1, active compounds read low 0.994 | locus YAL021C, strain ccr4, active compounds read low 1.02 | locus YAL026C, strain drs2, active compounds read low 1.01 | locus YAL030W, strain snc1, active compounds read low 1 | locus YBL061C, strain skt5, active compounds read low 1 | locus YBR009C, strain hhf1, active compounds read low 0.997 | locus YBR021W, strain FUR4, active compounds read low 1.03 | locus YBR023C, strain chs3, active compounds read low 1.01 | locus YBR171W, strain sec66, active compounds read low 1.01 | locus YBR229C, strain ROT2, active compounds read low 0.948 | locus YBR231C, strain swc5, active compounds read low 0.998 | locus YBR279W, strain paf1, active compounds read low 0.999 | locus YCL011C, strain gbp2, active compounds read low 0.999 | locus YCL016C, strain dcc1, active compounds read low 0.997 | locus YCL029C, strain bik1, active compounds read low 0.984 | locus YCL061C, strain MRC1, active compounds read low 1.01 | locus YCL069W, strain vba3, active compounds read low 1 | locus YCR088W, strain abp1, active compounds read low 1.01 | locus YDL005C, strain med2, active compounds read low 1 | locus YDL035C, strain GPR1, active compounds read low 0.984 | locus YDL040C, strain nat1, active compounds read low 1 | locus YDL074C, strain BRE1, active compounds read low 0.952 | locus YDL101C, strain DUN1, active compounds read low 0.986 | locus YDL185W, strain tfp1, active compounds read low 0.97 | locus YDL192W, strain arf1, active compounds read low 0.97 | locus YDR001C, strain nth1, active compounds read low 1.01 | locus YDR069C, strain doa4, active compounds read low 1.01 | locus YDR101C, strain arx1, active compounds read low 0.973 | locus YDR137W, strain rgp1, active compounds read low 1 | locus YDR159W, strain sac3, active compounds read low 1.01 | locus YDR162C, strain NBP2, active compounds read low 0.977 | locus YDR195W, strain ref2 0.985 | locus YDR297W, strain sur2, active compounds read low 1.01 | locus YDR318W, strain mcm21, active compounds read low 0.984 | locus YDR334W, strain swr1, active compounds read low 1.01 | locus YDR335W, strain msn5, active compounds read low 0.996 | locus YDR388W, active compounds read low 1 | locus YDR392W, strain spt3, active compounds read low 1.02 | locus YDR502C, strain sam2, active compounds read low 1.01 | locus YEL003W, strain gim4, active compounds read low 1 | locus YEL037C, strain rad23, active compounds read low 0.997 | locus YEL061C, strain CIN8 (second series), active compounds read low 1.01 | locus YER015W, strain faa2, active compounds read low 1.01 | locus YER016W, strain bim1, active compounds read low 1 | locus YER110C, active compounds read low 0.97 | locus YER111C, strain swi4, active compounds read low 1.02 | locus YER155C, strain BEM2 (second series), active compounds read low 1.02 | locus YER155C, strain BEM2, active compounds read low 1.02 | locus YER167W, strain BCK2, active compounds read low 0.988 | locus YFR010W, strain ubp6, active compounds read low 1.01 | locus YGL078C, strain dbp3, active compounds read low 0.983 | locus YGL086W, strain mad1, active compounds read low 0.997 | locus YGL167C, strain pmr1, active compounds read low 0.999 | locus YGL173C, strain kem1, active compounds read low 1.01 | locus YGL227W, strain vid30, active compounds read low 1 | locus YGL240W, strain doc1, active compounds read low 1 | locus YGL248W, strain PDE1, active compounds read low 0.975 | locus YGL253W, strain hxk2, active compounds read low 1.02 | locus YGR078C, strain PAC10, active compounds read low 1 | locus YGR135W, strain pre9, active compounds read low 1.03 | locus YGR229C, strain SMI1, active compounds read low 0.976 | locus YGR252W, strain gcn5, active compounds read low 0.966 | locus YHR013C, strain ard1, active compounds read low 1.01 | locus YHR027C, strain rpn1, active compounds read low 1.01 | locus YHR030C, strain SLT2, active compounds read low 0.987 and 0.952 | locus YHR079C, strain IRE1 (second series), active compounds read low 0.99 | locus YHR079C, strain IRE1, active compounds read low 0.974 | locus YHR094C, strain hxt1, active compounds read low 0.979 | locus YHR129C, strain ARP1, active compounds read low 0.993 | locus YHR142W, strain chs7, active compounds read low 0.999 | locus YHR200W, strain rpn10, active compounds read low 0.99 | locus YIL066C, strain RNR3, active compounds read low 0.957 | locus YIL073C, strain SPO22, active compounds read low 1.04 | locus YIL125W, strain kgd1, active compounds read low 0.983 | locus YIR030C, strain dcg1, active compounds read low 0.992 | locus YJL092W, strain hpr5, active compounds read low 1.01 | locus YJL095W, strain BCK1 (second series), active compounds read low 1.01 | locus YJL095W, strain BCK1, active compounds read low 1.03 and 1 | locus YJL115W, strain asf1, active compounds read low 1 | locus YJL129C, strain trk1, active compounds read low 1.01 | locus YJL134W, strain LCB3, active compounds read low 0.978 | locus YJL154C, strain vps35, active compounds read low 1 | locus YJL164C, strain tpk1, active compounds read low 1.01 | locus YJL166W, strain qcr8, active compounds read low 0.999 | locus YJL168C, strain set2, active compounds read low 0.997 | locus YJL187C, strain SWE1 (second series), active compounds read low 0.999
